Experimental data reported in PubChem BioAssay (EPA / NIEHS).
Several values for one entry are separate records, joined by “and”; a condition that tells them apart may be missing. Equal values may be shown once. A structure can be active in one record and inactive in another. Activity calls are given as the source filed them. Rule for the calls: active = hit-call score of the fitted dose curve at least 0.9, where 1 is the maximum; inactive = score below 0.9.

Assays:
[1] = read-out: Thrombomodulin, THBD (gene 7056); experiment: BSK_CASM3C_Thrombomodulin: BioMAP Diversity Plus: CASM3C Assay for Thrombomodulin Biomarker Activity (AID 2283051); conditions: primary human coronary artery smooth muscle cells; actives raise or lower the signal;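 note: thrombomodulin protein level measured by ELISA 24 h after dosing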
[2] = read-out: Tissue Factor, F3 (gene 2152); experiment: BSK_CASM3C_TissueFactor: BioMAP Diversity Plus: CASM3C Assay for Tissue Factor Biomarker Activity (AID 2283052); conditions: primary human coronary artery smooth muscle cells; actives raise or lower the signal;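 note: cell surface tissue factor protein level read by ELISA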
[3] = read-out: Interferon-gamma inducible Protein 10 (IP10), CXCL10 (gene 3627); experiment: BSK_hDFCGF_IP10: BioMAP Diversity Plus: hDFCGF Assay for Interferon-gamma inducible Protein 10 (IP10) Biomarker Activity (AID 2283053); conditions: primary human foreskin fibroblasts; actives raise or lower the signal
In short: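 Primary foreskin fibroblasts, human; 24 h compound exposure; IP-10 by ELISA; bidirectional fit vs DMSO.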

[4] = read-out: Urokinase-type plasminogen activator receptor (uPAR), PLAUR (gene 5329); experiment: BSK_CASM3C_uPAR: BioMAP Diversity Plus: CASM3C Assay for Urokinase-type plasminogen activator receptor (uPAR) Biomarker Activity (AID 2283054); conditions: primary human coronary artery smooth muscle cells; actives raise or lower the signal;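 note: cell-surface uPAR protein level quantified by ELISA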
[5] = read-out: Vascular cell adhesion molecule 1 (VCAM1), VCAM1 (gene 7412); experiment: BSK_CASM3C_VCAM1: BioMAP Diversity Plus: CASM3C Assay for Vascular cell adhesion molecule 1 (VCAM1) Biomarker Activity (AID 2283055); conditions: primary human coronary artery smooth muscle cells; actives raise or lower the signal;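 note: VCAM-1 protein level quantified by ELISA on the cells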
[6] = read-out: Collagen III, COL3A1 (gene 1281); experiment: BSK_hDFCGF_CollagenIII: BioMAP Diversity Plus: hDFCGF Assay for Collagen III Biomarker Activity (AID 2283056); conditions: primary human foreskin fibroblasts; actives raise or lower the signal
In short: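 Human foreskin primary fibroblasts were exposed to test chemicals for 24 h, after which collagen III was quantified by ELISA. Activity was fitted bidirectionally against DMSO as negative control and baseline.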

[7] = read-out: Epidermal growth factor receptor (EGFR), EGFR (gene 1956); experiment: BSK_hDFCGF_EGFR: BioMAP Diversity Plus: hDFCGF Assay for Epidermal growth factor receptor (EGFR) Biomarker Activity (AID 2283057); conditions: primary human foreskin fibroblasts; actives raise or lower the signal
In short: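 hDFCGF system, primary human foreskin fibroblasts; compound 24 h; EGFR measured by ELISA; DMSO = negative control/baseline; bidirectional fitting.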

[8] = read-out: Interleukin-8 (IL8), CXCL8 (gene 3576); experiment: BSK_hDFCGF_IL8: BioMAP Diversity Plus: hDFCGF Assay for Interleukin-8 (IL8) Biomarker Activity (AID 2283058); conditions: primary human foreskin fibroblasts; actives raise or lower the signal
In short: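 hDFCGF human dermal fibroblasts; 24 h chemical exposure; IL-8 by ELISA; bidirectional curve fit vs DMSO baseline; gain or loss of signal scored.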

[9] = BSK_hDFCGF_Proliferation: Cell Proliferation Assessment in the BioMAP Diversity Plus: hDFCGF Assay (AID 2283059); conditions: primary human foreskin fibroblasts;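 note: curves fitted for both rise and fall of signal versus DMSO baseline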
In short: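 This proliferation readout used SRB total-protein staining of human foreskin fibroblasts […], normalized to DMSO with bidirectional curve fitting.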

[10] = read-out: Macrophage colony-stimulating factor (MCSF), CSF1 (gene 1435); experiment: BSK_hDFCGF_MCSF: BioMAP Diversity Plus: hDFCGF Assay for Macrophage colony-stimulating factor (MCSF) Biomarker Activity (AID 2283060); conditions: primary human foreskin fibroblasts; actives raise or lower the signal
In short: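 Human foreskin primary fibroblasts were treated with test chemical for 24 h, and M-CSF was then measured by ELISA. Data were fitted bidirectionally against DMSO as the negative control and activity baseline.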

[11] = BSK_hDFCGF_SRB: Viability Assessment in the BioMAP Diversity Plus: hDFCGF Assay (AID 2283061); conditions: primary human foreskin fibroblasts;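 note: cells exposed to compound for 24 h before the read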
In short: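 Human foreskin primary fibroblasts were treated with compound and assessed 24 h after dosing. Total protein was measured by sulforhodamine B staining (0.1% SRB after 10% TCA fixation, 560 nm read) as a cytotoxicity marker, with bidirectional fitting against DMSO baseline.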

[12] = read-out: TIMP metallopeptidase inhibitor 1 (TIMP1), TIMP1 (gene 7076); experiment: BSK_hDFCGF_TIMP1: BioMAP Diversity Plus: hDFCGF Assay for TIMP metallopeptidase inhibitor 1 (TIMP1) Biomarker Activity (AID 2283062); conditions: primary human foreskin fibroblasts; actives raise or lower the signal
In short: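 Primary human foreskin fibroblasts in the hDFCGF system were dosed with compound for 24 h, then TIMP-1 was measured by ELISA. Activity was fitted bidirectionally relative to DMSO control; parallel SRB staining assessed cytotoxicity.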

[13] = read-out: Monokine induced gamma interferon (MIG), CXCL9 (gene 4283); experiment: BSK_hDFCGF_MIG: BioMAP Diversity Plus: hDFCGF Assay for Monokine induced gamma interferon (MIG) Biomarker Activity (AID 2283063); conditions: primary human foreskin fibroblasts; actives raise or lower the signal
In short: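 ELISA read-out of MIG from primary human dermal fibroblasts 24 h post-dosing. Gain or loss of signal fitted bidirectionally, DMSO as baseline.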

[14] = read-out: Matrix Metallopeptidase 1 (MMP1), MMP1 (gene 4312); experiment: BSK_hDFCGF_MMP1: BioMAP Diversity Plus: hDFCGF Assay for Matrix Metallopeptidase 1 (MMP1) Biomarker Activity (AID 2283064); conditions: primary human foreskin fibroblasts; actives raise or lower the signal
In short: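 hDFCGF primary fibroblasts (human foreskin); chemical added; 24 h; MMP1 by ELISA; bidirectional fit vs DMSO.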

[15] = read-out: Vascular cell adhesion molecule 1 (VCAM1), VCAM1 (gene 7412); experiment: BSK_hDFCGF_VCAM1: BioMAP Diversity Plus: hDFCGF Assay for Vascular cell adhesion molecule 1 (VCAM1) Biomarker Activity (AID 2283065); conditions: primary human foreskin fibroblasts; actives raise or lower the signal;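 for AC50: VCAM-1 protein level quantified by ELISA after 24 h chemical exposure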
In short: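 Primary human foreskin fibroblasts (hDFCGF system) were dosed with chemical and VCAM-1 was measured by ELISA 24 h later. Bidirectional curve fitting used DMSO as negative control and activity baseline.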

[16] = read-out: Plasminogen activator inhibitor-1 (PAI1), SERPINE1 (gene 5054); experiment: BSK_hDFCGF_PAI1: BioMAP Diversity Plus: hDFCGF Assay for Plasminogen activator inhibitor-1 (PAI1) Biomarker Activity (AID 2283066); conditions: primary human foreskin fibroblasts; actives raise or lower the signal
In short: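 Primary dermal fibroblasts (human foreskin), hDFCGF system; compound 24 h; PAI-1 by ELISA; bidirectional fit vs DMSO control.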

[17] = read-out: Intercellular Adhesion Molecule 1 (ICAM1), ICAM1 (gene 3383); experiment: BSK_KF3CT_ICAM1: BioMAP Diversity Plus: KF3CT Assay for Intercellular Adhesion Molecule 1 (ICAM1) Biomarker Activity (AID 2283067); conditions: primary human keratinocytes with fibroblasts; actives raise or lower the signal
In short: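 Human keratinocyte plus foreskin fibroblast primary co-culture was exposed to chemical for 24 h. ICAM-1 was then quantified by ELISA, and the data were fit bidirectionally against DMSO as the negative control and baseline.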

[18] = BSK_KF3CT_SRB: Viability Assessment in the BioMAP Diversity Plus: KF3CT Assay (AID 2283069); conditions: primary human keratinocytes with fibroblasts;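 note: fitted for both signal gain and loss against DMSO baseline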
In short: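 Keratinocytes co-cultured with foreskin fibroblasts (human primary); chemical added, 24 h; fix 10% TCA, stain 0.1% SRB, A560. Bidirectional fit vs DMSO.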

[19] = read-out: Interleukin-1 alpha (IL1a), IL1A (gene 3552); experiment: BSK_KF3CT_IL1a: BioMAP Diversity Plus: KF3CT Assay for Interleukin-1 alpha (IL1a) Biomarker Activity (AID 2283070); conditions: primary human keratinocytes with fibroblasts; actives raise or lower the signal
In short: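 Chemicals were dosed onto co-cultured human keratinocytes and foreskin fibroblasts, IL-1a was quantified by ELISA at 24 h, and activity was fitted in both directions relative to DMSO controls.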

[20] = read-out: Interferon-gamma inducible Protein 10 (IP10), CXCL10 (gene 3627); experiment: BSK_KF3CT_IP10: BioMAP Diversity Plus: KF3CT Assay for Interferon-gamma inducible Protein 10 (IP10) Biomarker Activity (AID 2283068); conditions: primary human keratinocytes with fibroblasts; actives raise or lower the signal
In short: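 Signal is secreted/surface IP-10 by ELISA in a human primary skin co-culture of keratinocytes and foreskin fibroblasts, taken 24 h post-dosing; DMSO served as negative control.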

Measured: AC50

CN(C)C(=S)SSC(=S)N(C)C
inactive: [2] | [4]
active: [1] 9.88 µM | [3] 2.74 µM | [5] 11.5 µM | [6] 6.36 µM | [7] 5.9 µM | [8] 7.67 µM | [9] 2.76 µM | [10] 4.39 µM | [11] 4.96 µM | [12] 9.76 µM | [13] 3.01 µM | [14] 5.34 µM | [15] 4.12 µM | [16] 5.64 µM | [17] 6.42 µM | [18] 7.21 µM | [19] 6.44 µM

COc1nc(C)nc(NC(=O)NS(=O)(=O)c2ccccc2CCC(F)(F)F)n1
active: [6] 0.213 µM | [14] 0.439 µM
inactive: [1] | [2] | [4] | [5] | [6] | [7] | [8] | [9] | [10] | [11] | [12] | [13] | [14] | [16] | [17] | [20] | [18] | [19]

CCOP(=S)(OCC)SCn1c(=O)oc2cc(Cl)ccc21
active: [1] 19.9 µM | [6] 20 µM | [9] 15.5 µM | [10] 14.3 µM | [14] 2.15 µM | [16] 13.8 µM | [17] 7.36 µM
inactive: [2] | [3] | [4] | [5] | [7] | [8] | [11] | [12] | [13] | [18] | [19]

CCCCOC(=O)c1ccccc1C(=O)OCCCC
active: [1] 11 µM | [6] 10.9 µM | [10] 12 µM
inactive: [1] | [2] | [4] | [5] | [6] | [7] | [8] | [9] | [10] | [11] | [12] | [13] | [14] | [16] | [17] | [20] | [18] | [19]

CCOC(=O)C(Cl)Cc1cc(-n2nc(C)n(C(F)F)c2=O)c(F)cc1Cl (stereo not given)
inactive: [1] | [2] | [3] | [4] | [5] | [6] | [7] | [8] | [9] | [10] | [11] | [12] | [13] | [14] | [16] | [17] | [20] | [18] | [19]

CCCCNC(=O)OCC#CI
inactive: [2] | [7]
active: [1] 4.72 µM and 36.3 µM | [2] 24.6 µM | [4] 12.7 µM and 13.9 µM | [5] 11.1 µM and 14.6 µM | [6] 7.69 µM and 7.7 µM | [7] 11.6 µM | [8] 10.2 µM and 11 µM | [9] 134 nM and 534 nM | [10] 5.14 µM and 9.67 µM | [11] 12.4 µM and 3.49 µM | [12] 7.08 µM and 26 µM | [13] 5.27 µM and 3.85 µM | [14] 8.48 µM and 7.13 µM | [16] 7.77 µM and 7.46 µM | [17] 35.1 µM and 15.5 µM | [18] 29.3 µM and 18 µM | [19] 30.1 µM and 20 µM

CCc1nn(C)c(C(=O)NCc2ccc(C(C)(C)C)cc2)c1Cl
inactive: [2] | [4] | [5] | [7]
active: [1] 13.2 µM | [3] 28.8 µM | [6] 20 µM | [8] 35.4 µM | [9] 20 µM | [10] 23.9 µM | [11] 27.5 µM | [12] 32.1 µM | [13] 33.7 µM | [14] 32.2 µM | [16] 15.5 µM | [17] 32.9 µM | [18] 32.4 µM | [19] 29.5 µM

Cc1ccc(-c2c(Cl)nc(C#N)n2S(=O)(=O)N(C)C)cc1
active: [3] 6.3 µM | [6] 13.9 µM | [9] 17 µM | [10] 14.3 µM | [11] 14.5 µM | [12] 18.3 µM | [18] 11.3 µM
inactive: [1] | [2] | [4] | [5] | [7] | [8] | [13] | [14] | [16] | [17] | [20] | [19]

COP(N)(=O)SC (stereo not given)
inactive: [1] | [2] | [4] | [5] | [6] | [7] | [8] | [9] | [10] | [11] | [12] | [13] | [14] | [15] | [16] | [17] | [20] | [18] | [19]

C=CC1(C)OC(=O)N(c2cc(Cl)cc(Cl)c2)C1=O (stereo not given)
inactive: [1] | [2] | [3] | [4] | [5] | [6] | [7] | [8] | [9] | [10] | [11] | [12] | [13] | [14] | [16] | [17] | [20] | [18] | [19]

OC(c1ccc(Cl)cc1)(c1cncnc1)c1ccccc1Cl (stereo not given)
inactive: [2] | [4] | [5] | [6] | [7] | [8] | [10] | [11] | [12] | [13] | [15] | [17] | [20] | [18] | [19]
active: [1] 16.6 µM | [9] 20 µM | [14] 11.5 µM | [16] 16.6 µM
